Data on eight compounds can be found in paper PMC5540273 (PLoS ONE, 2017).

Common to all, as to details: concentration: 1 μM, replicates: in singlicate; n = 1
In test [1] the test system is T1, ERK1.
T1 construct: gene MAPK3

Test [2] has as its system T2, ERK2.
T2 construct: gene MAPK1

For test [3], the system named is T3, ERK3.
T3 construct: gene MAPK6

In test [4] the test system is T4, ERK4.
T4 construct: gene MAPK4

Test [5] deals with T5, ERK5.
T5 construct: gene MAPK7

The test system of test [6] is T6, ERK8.
T6 construct: gene MAPK15

Test [7] has as its system ERN1.
Test [8] concerns T7, FAK.
T7 construct: gene PTK2

In test [9] the test system is FER.
The subject of test [10] is FES.
For test [11], the system named is FGFR1.
In test [12] the test system is FGFR2.
For test [13], the system named is FGFR3.
Test [14] deals with FGFR4.
Test [15] relates to FGR.
In test [16] the test system is FLT1.
For test [17], the system named is FLT3-autoinhibited.
Test [18] concerns FLT3.
Test [19] concerns FLT4.
In test [20] the test system is FRK.
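Also: KINOMEscan kinase panel screen.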

`Cn1cc(-c2cnc(N)c3c(-c4ccc5c(c4)CCN5C(=O)Cc4ccccc4)csc23)cn1` [GSK2593074]: the “%Inh” value in test [1] turned out to be 0%; in test [2], 0%; in [3] it was 0%; in test [4], 0%; in [5], 15%; in [6] it was 11%. For the same compound, the “%Inh” value came out at 28% in test [7]; 7% in test [8]; 10% in [9]; 14% in test [10]; 28% in test [11]; 40% in [12]. The “%Inh” value in test [13] is on record as 49%; in [14], 0%; in test [15], 75%; in test [16] it was 79%; in [17] it was 0%; in [18], 99%. Further, the “%Inh” value in test [19] stood at 31%; in [20] it was 38%.
As for `COc1cccc(CC(=O)N2CCc3cc(-c4cn(C)c5ncnc(N)c45)ccc32)c1` [GSK2608899], the “%Inh” value in [1] turned out to be 6%; in test [2], 13%; in test [3], 0%; in [4] it was 12%; in [5], 0%; in [6], 17%. Further, the “%Inh” value was 19% in [7]; 8% in test [8]; 17% in test [9]; 0% in test [10]; 22% in test [11]; 0% in test [12]. The “%Inh” value is reported as 0% in test [13]; 0% in test [14]; 15% in test [15]; 59% in test [16]; 0% in [17]; 66% in test [18]. Besides, the “%Inh” value in test [19] and in test [20] was 0% throughout.
In the case of `CCNc1nccc(-c2c(-c3ccc(F)cc3)ncn2C2CCN(C)CC2)n1`, the “%Inh” value in [1] worked out at 0%; in test [2], 0%; in [3] it was 0%; in [4] it was 0%; in test [5] it was 0%; in test [6] it was 4%. Besides, the “%Inh” value in [7] stood at 100%; in [8], 0%; in [9], 0%; in [10], 0%; in test [11] it was 0%; in [12], 6%. Also, the “%Inh” value in [13] was 0%; in test [14] it was 0%; in test [15] it was 0%; in test [16], 18%; in [17], 0%; in test [18], 24%. Besides, the entries for the “%Inh” value in [19] and in [20] were 6% and 0%, respectively.
As to `c1ccc(Oc2ccc(Nc3ccnc4cc(-c5ccc(CN6CCCCC6)o5)ccc34)cc2)nc1` [GW567143], the “%Inh” value was found to be 13% in [1]; 0% in test [2]; 0% in [3]; 0% in [4]; 0% in test [5]; 0% in test [6]. In addition, the “%Inh” value in test [7] is reported as 26%; in test [8], 0%; in test [9], 4%; in test [10], 0%; in test [11], 9%; in test [12] it was 0%. The “%Inh” value in [13] is given as 1%; in test [14], 1%; in test [15], 65%; in [16], 20%; in [17], 67%; in test [18], 98.4%. The “%Inh” value in [19] worked out at 23%; in test [20], 33%.
On to `NCCC(NC(=O)c1cc(Br)c(-c2ccnc3[nH]ccc23)s1)c1ccccc1.O=C(O)C(F)(F)F.O=C(O)C(F)(F)F` (stereo not shown) [GSK1307810], for which the “%Inh” value is listed as 4% in test [1]; 0% in test [2]; 7% in test [3]; 0% in [4]; 0% in test [5]; 33% in test [6]. Besides, the “%Inh” value in [7] was 22%; in test [8] it was 9%; in test [9] it was 3%; in test [10], 0%; in test [11], 73%; in [12] it was 74%. Besides, the “%Inh” value is on record as 45% in test [13]; 36% in test [14]; 13% in [15]; 73% in test [16]; 25% in test [17]; 88% in [18]. For the same compound, the results for the “%Inh” value in test [19] and in [20] were 39% and 22%, respectively.
Take `Cn1cc(-c2ccc3c(c2)CCN3C(=O)Cc2cc(F)cc(F)c2F)c2c(N)ncnc21` [GSK2634140]: the “%Inh” value in [1] stood at 9%; in test [2], 9%; in [3], 0%; in [4], 0%; in test [5], 0%; in test [6], 0%. In addition, the “%Inh” value in test [7] is recorded as 11%; in test [8], 5%; in [9], 39%; in test [10], 0%; in test [11], 0%; in test [12] it was 0%. Further, the “%Inh” value in test [13] is 0%; in test [14], 0%; in test [15], 48%; in test [16] it was 59%; in [17], 0%; in test [18], 31%. Further, the “%Inh” value was 14% in [19] and 10% in test [20].
Turning to `N#CC1(c2cccc(C(=O)Nc3cccc(Oc4ccc5nc(NC(=O)C6CC6)sc5n4)c3)c2)CC1`, the “%Inh” value is listed as 0% in test [1]; 0% in [2]; 0% in [3]; 0% in test [4]; 0% in test [5]; 29% in test [6]. Also, the “%Inh” value in [7] is given as 0%; in test [8], 17%; in test [9] it was 22%; in test [10], 0%; in test [11] it was 92.7%; in test [12] it was 95.3%. Moreover, the “%Inh” value in test [13] is recorded as 70%; in [14] it was 70%; in test [15] it was 88%; in test [16] it was 98.5%; in test [17], 16%; in [18], 96%. Moreover, the “%Inh” value is listed as 100% in test [19] and 98% in [20].
Regarding `Cl.Cl.NC(CNC(=O)c1cc(Br)c(-c2ccnc3[nH]ccc23)s1)c1ccccc1` (stereo not shown) [GSK1322949], the “%Inh” value in test [1] was 4%; in test [2] it was 0%; in test [3], 4%; in [4], 27%; in test [5], 0%; in test [6] it was 24%. Moreover, the “%Inh” value in [7] was determined as 13%; in [8], 83%; in test [9] it was 10%; in test [10] it was 0%; in test [11] it was 45%; in test [12], 39%. Further, the “%Inh” value in test [13] came to 26%; in test [14], 29%; in test [15], 14%; in test [16] it was 64%; in test [17], 1%; in test [18] it was 90.9%. Moreover, the “%Inh” value in test [19] was 17%; in [20], 0%.
